The values that follow come from PubChem BioAssay (EPA / NIEHS).

Structures are written as SMILES. “And” between values parts separate entries of the source, which are not always exact repeats. Equal values may be shown once. The source holds several records for some structures; these can differ, active in one and inactive in another. The source made the active and inactive calls. Rule for the calls: active = hit-call score of the fitted dose curve at least 0.9, where 1 is the maximum; inactive = score below 0.9.

Read-out in the assay: Plasminogen activator inhibitor-1 (PAI1), SERPINE1 (gene 5054)
Briefly: BSK_MyoF_PAI1: BioMAP Diversity Plus: MyoF Assay for Plasminogen activator inhibitor-1 (PAI1) Biomarker Activity (AID 2284256). As to conditions: primary human lung fibroblasts. How it is done: BSK_MyoF is a cell-based, multiplexed-readout assay that uses lung fibroblasts, […], with measurements taken at 24 hours after chemical dosing in a microplate: 96-well plate.BSK_MyoF_PAI1 is an assay component measured in the BSK_MyoF assay. It measures PAI-1 antibody related to regulation of gene expression using ELISA technology.Data from the assay component BSK_MyoF_PAI1 was analyzed at the endpoint, BSK_MyoF_PAI1, in the positive analysis fitting direction relative to DMSO as the negative control and baseline of activity. Using a type of binding reporter, gain or loss-of-signal activity can be used to understand protein changes. To generalize the intended target to other relatable targets, this assay endpoint is annotated to the 'cytokine' intended target family, where the subfamily is 'plasmogen activator inhibitor'.
The levels of cell surface (or secreted, indicated by the prefix "s") biomarker endpoints were measured by ELISA. Overt cytotoxicity to cells in confluent adherent cultures (all systems other than the BT system) was assessed by measuring total protein levels using sulforhodamine B (SRB) staining in parallel cultures at the time of biomarker measurements, indicated as SRB endpoints. For proliferation assays for adherent cell types, individual cell types are cultured at sub-confluence and relative cell numbers quantified by SRB staining at time points optimized for each system (48 h: 3C and CASM3C systems; 72 h: BT and HDF3CGF systems; 96 h: SAg system). SRB was performed by staining cells with 0.1% SRB after fixation with 10% TCA and reading wells at 560 nm.Viability and proliferation of PBMC (T cells) was quantified by Alamar Blue reduction for the SAg and BT systems. For PBMC viability (referred to as PBMC Cytotoxicity within the assay endpoint names), cells were plated (75,000/well in a 96-well plate) and then chemical samples added for 1 h before addition of activators, SEB and TSST-1 (20 ng/mL final concentration each). Cells were incubated for 90 h. Then, Alamar Blue (20 uL/well) (Invitrogen, Cat DAL1100) was added for 6 h, and the plates were read with a fluorescence microplate reader at 546/580 nm (excitation/emission). For PBMC proliferation, cells were plated and activated as above but incubated for only 16 h prior to addition of Alamar Blue. Plates were read after 6 h.
`O=S(=O)(O)C(F)(F)C(F)(F)C(F)(F)C(F)(F)C(F)(F)C(F)(F)C(F)(F)F`: the result was inactive. For the compound `O=S(=O)(OCC(F)F)C(F)(F)F`, the result was inactive. As to `O=C(Cl)C(F)(F)C(F)(F)C(F)(F)C(F)(F)C(F)(F)C(F)(F)C(F)(F)C(F)(F)F`, the half-maximal activity concentration (AC50) (as a rule, the concentration giving half of the maximal activity seen) is 30 µM (active) and the result was inactive.

On to `C=C(C)C(=O)OCC(F)(F)C(F)(F)C(F)(F)F`, for which the result was inactive. For the compound `CCc1ccc(C(c2ccc(CC)cc2)C(Cl)Cl)cc1`, the AC50 is 31.1 µM (active). Regarding `FC(F)(F)C(F)(F)C(F)(F)C(F)(F)C(F)(F)C(F)(F)C(F)(F)C(F)(F)CCS`, the outcome was inactive.

With `O=C(O)C(F)(F)C(F)(F)C(F)(F)C(F)(F)C(F)(F)C(F)(F)C(F)(F)C(F)(F)Cl`, the AC50 is 48.2 µM (active) and 48.5 µM (active). For the compound `FC(F)(F)C(F)(F)C(F)(F)C(F)(F)C(F)(F)C(F)(F)CCS`, the AC50 was 0.0795 µM (active) and the result was inactive. In the case of `O=C(O)C(F)(OC(F)(F)C(F)(OC(F)(F)C(F)(OC(F)(F)C(F)(F)C(F)(F)F)C(F)(F)F)C(F)(F)F)C(F)(F)F` (stereo not given), the outcome was inactive. In the case of `CCCCCCCOC(=O)c1ccccc1C(=O)OCCCCCCC`, the result was inactive.

Consider `CCO[Si](CCC(F)(F)C(F)(F)C(F)(F)C(F)(F)C(F)(F)C(F)(F)F)(OCC)OCC`, for which the result was inactive. As for `FC(F)(I)C(F)(F)C(F)(F)C(F)(F)I`, the AC50 is 55.6 µM (active) and 46 µM (active) and 56.7 µM (active). In the case of `NC(=O)C(F)(F)C(F)(F)C(F)(F)C(F)(F)F`, the outcome was inactive. Still for that read-out and setting: the same measure for `CC(CCl)OP(=O)(OC(C)CCl)OC(C)CCl` (stereo not given): “inactive”; for `CCc1c(Br)c(Br)c(Br)c(Br)c1Br`: “inactive”; for `FC(F)(F)C(F)(F)C(F)(F)C(F)(F)C(F)(F)C(F)(F)C(F)(F)Br`: “inactive”. As for `O=C(O)C(F)(F)C(F)(F)C(F)(F)C(F)(F)C(F)(F)C(F)(F)C(F)(F)C(F)(F)C(F)(F)C(F)(F)C(F)(F)C(F)(F)F`, the result was inactive. For the compound `O=C(CC(=O)C(F)(F)C(F)(F)F)C(F)(F)F`, the result was inactive. On to `CCCCCCCCCCCCCCCC[N+](C)(C)Cc1ccccc1`, for which the AC50 was 2.47 µM (active). For `O=C(O)C(F)(F)C(F)(F)C(F)(F)C(F)(F)F`, the result was inactive. Consider `Oc1ccc(Nc2ccccc2)cc1`, for which the half-maximal activity concentration (AC50) is 7.66 µM (active). Regarding `FC(F)(F)C(F)(F)C(F)(F)C(F)(F)C(F)(F)CCI`, the result was inactive. For the compound `FC(F)(F)C(F)(F)C(F)(F)C(F)(F)CCI`, the result was inactive. `O[Si](c1ccccc1)(c1ccccc1)c1ccccc1`: the AC50 was 20 µM (active). On to `FC(F)(F)C(F)(F)C(F)(F)C(F)(F)C(F)(F)C(F)(F)C(F)(F)I`, for which the result was inactive. `CCCCNc1ccccc1`: the result was inactive. For the compound `N=C(N)C(F)(F)C(F)(F)C(F)(F)C(F)(F)C(F)(F)C(F)(F)C(F)(F)F`, the outcome was inactive.

For the compound `OCC(F)(F)C(F)(F)C(F)(F)C(F)F`, the result was inactive. On to `O=C(O)C(F)(F)C(F)(F)OC(F)(F)F`, for which the result was inactive.

On to `O=S(=O)(OCCOC(F)(F)F)C(F)(F)F`, for which the result was inactive. For `C=CC/C=C/C/C=C/C/C=C/C`, the AC50 was 0.016 µM (active). Turning to `C=C(C)C(=O)OCC(F)(F)C(F)(F)C(F)(F)C(F)(F)C(F)(F)C(F)(F)C(F)(F)F`, the result was inactive. On to `FC(F)(F)C(F)(F)C(F)(F)C(F)(F)C(F)(F)C(F)(F)C(F)(F)C(F)(F)F`, for which the result was inactive.

`O=C(O)C(F)(F)C(F)(F)C(F)(F)F`: the outcome was inactive.

Take `C=C(C)C(=O)OCCC(F)(F)C(F)(F)C(F)(F)C(F)(F)C(F)(C(F)(F)F)C(F)(F)F`: the result was inactive. Still for that read-out and setting: the same measure for `FC(F)(Br)C(F)(F)C(F)(F)C(F)(F)C(F)(F)C(F)(F)Br`: “inactive”.

Consider `C=CC(F)(F)C(F)(F)C(F)(F)C(F)(F)C(F)(F)C(F)(F)C(F)(F)C(F)(F)F`, for which the outcome was inactive. With `O=C(O)C(F)(F)C(F)(F)F`, the outcome was inactive.
